Screens (PubChem)
Compounds with a hit are over-represented: about 3.1% of the library has one in this group of screens.
Autofluor counter: flagged as autofluorescent in microsphere protease counterscreen. compound autofluorescence counterscreen, microsphere flow cytometry; hits give high values. fluorescence intensity (test concentration not listed). actives 3.1% (n = 360,000). AID 624483; in the data active means fluorescence intensity above about 16000; inconclusive means no clear call, values can overlap the other calls
SSB-PriA inh: blocks PriA binding to SSB C-terminal tail; inhibition, % at 33 µM; actives 0.6% (n = 430,000); AID 1272365; AlphaScreen SSBct-PriA binding, biotinylated peptide; in the data active means inhibition mostly above about 37%, no sharp cut-off; inactive means mostly below about 20%;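 further: plate controls were negative control peptide for no effect and reference peptide for full effect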
Anthrax LF inh2: blocks Bacillus anthracis lethal factor protease; P15917; multiplex microsphere protease cleavage assay, LF; inhibition, % at 10 µM; actives 0.12% (n = 360,000); further: plate controls were buffer without enzyme for full effect and enzyme alone for no effect
BoNT-A LC inh2: blocks Botulinum neurotoxin A light chain protease; inhibition, % at 10 µM; multiplex microsphere protease substrate cleavage, flow cytometry; actives 0.17% (n = 360,000); AID 588499; further: plate controls were buffer without enzyme for full effect and enzyme alone for no effect
BoNT F protease: inhibitors of Botulinum neurotoxin F light chain protease | AID 588497 | actives 0.22% (n = 360,000) | inhibition, % at 10 µM | Multiplex microsphere protease cleavage assay, flow cytometry; in the data active means inhibition above about 35%, passing the limit was not always enough; inconclusive means no clear call, values can overlap the other calls; further: plate controls were buffer without enzyme for full effect and enzyme alone for no effect
* = called active by the depositor. Unless noted, no stated cut-off is given here; in the data, active means inhibition above about 30%; inconclusive means no clear call, values can overlap the other calls; inactive means below that.

How did CC(C)NS(=O)(=O)c1ccc(OCC(=O)Nc2ccc(F)cc2F)cc1 do in these assays?
Autofluor counter: 24368*; SSB-PriA inh: -20; Anthrax LF inh2: -2; BoNT-A LC inh2: -3; BoNT F protease: -4

How did O=C(CCCN1C(=O)CCC1=O)Nc1ccccc1F do in these assays?
Autofluor counter: 22328*; SSB-PriA inh: -6; Anthrax LF inh2: 2; BoNT-A LC inh2: 4; BoNT F protease: 4

What do the screens show for `Cc1ccc2nc(NC(=O)CSCC(=O)Nc3cc(C)on3)sc2c1`?
SSB-PriA inh: -3

What do the screens show for `CCc1cc(C(=O)NNC(=S)Nc2cccc(C)c2)cs1`?
Autofluor counter: 21356*; SSB-PriA inh: -2; Anthrax LF inh2: 1; BoNT-A LC inh2: -5; BoNT F protease: -7

Results for COc1ccc(NC(=O)c2c(C(F)(F)F)nn(C)c2SCc2ccccc2Cl)cc1 ?
Autofluor counter: 19414*; SSB-PriA inh: -22; Anthrax LF inh2: 1; BoNT-A LC inh2: 2; BoNT F protease: -1

What do the screens show for `COc1ccc(S(=O)(=O)NC[C@H](OC)c2ccsc2)cc1Cl`?
SSB-PriA inh: -18

What do the screens show for `O=C(CN(Cc1ccccc1)S(=O)(=O)c1ccc2c(c1)OCCO2)Nc1ccc2c(c1)OCCO2`?
Autofluor counter: 4248; SSB-PriA inh: -8; Anthrax LF inh2: -7; BoNT-A LC inh2: 0; BoNT F protease: -5

Results for O=S(=O)(NCC(c1ccc(F)cc1)N1CCOCC1)c1cccc2ccccc12 (stereo not given) ?
SSB-PriA inh: 10

Results for Cc1ccc(SCc2[nH]nc3c2C(c2ccc(C)o2)C(C#N)=C(N)O3)cc1 (stereo not given) ?
Autofluor counter: 19530*; SSB-PriA inh: 10; Anthrax LF inh2: -5; BoNT-A LC inh2: 0; BoNT F protease: -4

What do the screens show for `COc1ccc(NC(=O)c2nc3ccccc3s2)cc1`?
Autofluor counter: 1990; SSB-PriA inh: -11; Anthrax LF inh2: -1; BoNT-A LC inh2: -1; BoNT F protease: -6

What do the screens show for `CC(O)(CNC(=O)COc1ccc2ccccc2c1)c1ccccc1` (stereo not given)?
SSB-PriA inh: -5

How did Cc1ccc(S(=O)(=O)NCCOCCNS(=O)(=O)c2ccc(C)cc2)cc1 do in these assays?
Autofluor counter: 16362*; SSB-PriA inh: 7; Anthrax LF inh2: 2; BoNT-A LC inh2: 0; BoNT F protease: 0

Results for CCCc1[nH]nc2c1C(c1cc(OC)cc(OC)c1)C(C#N)=C(N)O2 (stereo not given) ?
Autofluor counter: 8833; SSB-PriA inh: -20; Anthrax LF inh2: 3; BoNT-A LC inh2: 0; BoNT F protease: -7

Results for O=c1ccc(-c2ccco2)nn1CCNS(=O)(=O)c1ccc2c(c1)OCCO2 ?
SSB-PriA inh: -18

How did CSc1ccc(-c2noc(-c3sccc3S(=O)(=O)N(C)c3ccc(Cl)cc3)n2)cc1 do in these assays?
SSB-PriA inh: -5

How did c1ccc(-c2nc(NC3CC3)nc(-n3ccnc3)n2)cc1 do in these assays?
Autofluor counter: 21514*; SSB-PriA inh: -17; Anthrax LF inh2: 2; BoNT-A LC inh2: -6; BoNT F protease: -9

Results for CCC(=O)Oc1ccc(C(=O)Nc2ccc3c(c2)C(=O)N(C2CCCCC2)C3=O)cc1 ?
Autofluor counter: 19149*; SSB-PriA inh: -5; Anthrax LF inh2: -4; BoNT-A LC inh2: 3; BoNT F protease: 4

Results for O=C(CC1CCCCN1S(=O)(=O)c1cccs1)Nc1ccccc1C(F)(F)F (stereo not given) ?
SSB-PriA inh: 23

How did CCCNC(=O)Nc1ccc2c(c1)N(C)C(=O)c1ccccc1S2 do in these assays?
Autofluor counter: 16271*; SSB-PriA inh: -1; Anthrax LF inh2: -2; BoNT-A LC inh2: 1; BoNT F protease: -3

Results for CC(C)OC(=O)CSc1nnc2c3ccccc3n(C)c2n1 ?
Autofluor counter: 2622; SSB-PriA inh: -18; Anthrax LF inh2: 0; BoNT-A LC inh2: 0; BoNT F protease: -2

What do the screens show for `Cc1cc(NC(=O)Cc2cccc3ccccc23)ccc1N1CCCCC1=O`?
SSB-PriA inh: -26

What do the screens show for `O=C(Cn1ccn(-c2ccc3c(c2)OCCO3)c(=O)c1=O)Nc1ccc(F)cc1`?
SSB-PriA inh: -8

How did COc1cc2[nH]c(=S)n(C3CCCC3)c(=O)c2cc1OC do in these assays?
Autofluor counter: 23713*; SSB-PriA inh: -17; Anthrax LF inh2: -1; BoNT-A LC inh2: -1; BoNT F protease: -1

What do the screens show for `Cc1cc(C(=O)Nc2ccccc2)c2ccccc2n1`?
Autofluor counter: 3543; SSB-PriA inh: -15; Anthrax LF inh2: 22; BoNT-A LC inh2: -1; BoNT F protease: 9

What do the screens show for `O=C(O)c1ccccc1NN=Cc1cc(Br)cc(Br)c1O`?
SSB-PriA inh: -10

How did CC(=NCCC1=CCCCC1)c1c(O)n(C)c(=O)n(C)c1=O do in these assays?
Autofluor counter: 23048*; SSB-PriA inh: -5; Anthrax LF inh2: 1; BoNT-A LC inh2: 0; BoNT F protease: 0

How did O=[N+]([O-])c1ccc(N2CCCC2)cc1N1CCCCCC1 do in these assays?
SSB-PriA inh: 61*

Results for Cn1nc(-c2ccccc2)cc1C(=O)Nc1cc(-n2cncn2)ncn1 ?
SSB-PriA inh: 8

How did O=C(CC12CC3CC(CC(C3)C1)C2)NCc1ccccc1 do in these assays?
Autofluor counter: 3653; SSB-PriA inh: -9; Anthrax LF inh2: 15; BoNT-A LC inh2: 1; BoNT F protease: 31

What do the screens show for `CCCSc1cc(=O)n(-c2ccccc2)nc1C(=O)OCC`?
Autofluor counter: 22530*; SSB-PriA inh: -16; Anthrax LF inh2: 3; BoNT-A LC inh2: 0; BoNT F protease: -2

Results for CC1CCN(CC(=O)NCc2ccccc2)CC1 ?
Autofluor counter: 22476*; SSB-PriA inh: 1; Anthrax LF inh2: 0; BoNT-A LC inh2: 0; BoNT F protease: -1

What do the screens show for `CN1CCN(C(=S)c2cn(CCOc3ccccc3F)c3ccccc23)CC1`?
Autofluor counter: 4336; SSB-PriA inh: 39*; Anthrax LF inh2: 1; BoNT-A LC inh2: -1; BoNT F protease: 0

What do the screens show for `CN(C)S(=O)(=O)c1ccc(-c2nnc(NC(=O)c3cc4ccccc4o3)o2)cc1`?
SSB-PriA inh: -27

Results for O=C(c1cc2cc(Br)ccc2oc1=O)N1CCN(c2ccccn2)CC1 ?
Autofluor counter: 16477*; SSB-PriA inh: -5; Anthrax LF inh2: -3; BoNT-A LC inh2: 0; BoNT F protease: 0

Results for O=C(Nc1ccc2c(c1)N(C(=O)C1CC1)CC2)c1cccs1 ?
SSB-PriA inh: -5

Results for COc1ccc(C2NCCc3c2[nH]c2ccccc32)cc1CN1CCc2cc(OC)c(OC)cc2C1C (stereo not given) ?
Autofluor counter: 4935; SSB-PriA inh: 44*; Anthrax LF inh2: 3; BoNT-A LC inh2: 0; BoNT F protease: -29
